Data published in the supplement of paper PMC10338343.
± gives the standard deviation.

Tested on: EfPiwi piRISC loaded with L1MC piRNA (26 nt)
Assay: pre-steady-state target cleavage rate (min^-1); auxiliary factor: 500 nM Ephydatia muelleri Gtsf1; guide: L1MC piRNA 5'p-UAACUAAAUACUAUGCAAGCUGUAGG; MIWI and MILI are mouse PIWI proteins and EfPiwi is from a freshwater sponge; tags in brackets are library labels; higher = faster piRNA-guided slicing of the target
Summary of the method: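 With or without 500 nM GTSF1 partner protein, 1 nM active affinity-purified piRISC carrying one synthetic guide was mixed with 0.1 nM transcribed, DNA-blocked target RNA library in HEPES–potassium acetate buffer at 33 °C for 0–8 or 0–960 min. Uncleaved targets were sequenced and normalised to depth and to weakly complementary targets, three trials were pooled, and k3 was capped at 0.0001 min^-1. The pre-steady-state cleavage rate came from a burst-and-steady-state fit.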

Row | Sequence | pre-steady-state target cleavage rate
1 | UCCUCCUACUGGUUGCAUAGUAUUUAGUUA | 0.1 ± 0.025
2 | UCCUGCUACAGCUUGCAUAGUUAUUUAGUUA | 0.00578 ± 0.0032
3 | UCCUGGUACAGCUUGCUUAGUUUUUAGUUA | 0.00346 ± 0.003
4 | UCCUCCUACAGCUUGCAUAGUAAUUAGUUA | 0.0117 ± 0.0045
5 | UCCUGGAACACGAUGCAUAGUAUUUAGUUA | 0.00377 ± 0.0016
6 | UCCUCCUAGCAGCUUGCAUAGUAUUUAGUUA | 0.0339 ± 0.0083
7 | UCCUGGAUCUGCUUGCAUAGUAUAUAGUUA | 0.0643 ± 0.018
8 | UCCUGGUACGGCUUGCAUAGUAUUUAGUUA | 0.00921 ± 0.0043
9 | UCCUGGUACAGGUUGCAUACUAUUUAGUUA | 0.00258 ± 0.002
10 | UCCUCCUACAGCUGUGCAUAGUAUUUAGUUA | 0.0425 ± 0.015
11 | UCCUGGAACAUGCUUGCAUAGUAUUUAGUUA | 0.0178 ± 0.0057
12 | UCCUGGAUCAGCUUGCAUAGUAUUUUGUUA | 0.0125 ± 0.0042
13 | UCCUGGAUGAGCUUGGAUAGUAAUUAGUUA | 0.00302 ± 0.0021
14 | UCCUCCUACAGCUUGCGUAGUAUUUAGUUA | 0.031 ± 0.011
15 | UCCUGCUACAGCUUGGUUAGUAUUUAGUUA | 0.0105 ± 0.0033
16 | UCCUGGAUCAGCUUGCAUAGUAUUUAGUCA | 0.0102 ± 0.0044
17 | UCCUGGAUGUGCUUGCAUAGUACUUUAGUUA | 0.0126 ± 0.0061
18 | UCCUGCUACUGCUUGCAUAGUAUUUAGUUA | 0.00883 ± 0.003
19 | UCCUCCUUGUGCUUGCAUAGUAUUUAGUUA | 0.0113 ± 0.0034
20 | UCCUGGAUGUCCUUGCAUAGUAUCUAGUUA | 0.00775 ± 0.0043

Row | Sequence | pre-steady-state target cleavage rate
21 | UCCUGGAUGAGCUUGCAUGGUAUUUAGUUA | 0.0127 ± 0.0045
22 | UCCUGGAUGAGGAUGCAUAGUAUUUAGUUA | 0.00336 ± 0.0024
23 | UCCUCGUACAGCUUGCAUAGUAUAUAGUUA | 0.0103 ± 0.0042
24 | UCCUGGAUGUGCUUGCAUAGUAUUUAGGUUA | 0.00262 ± 0.0021
25 | UCCUGGAUGAGCUUGCAUAGUAUUUAGUUG [g2:g21:cont:t1G] | 0.0161 ± 0.0043
26 | UCCUGGAUGUGCUUGCACAGUAUUUAGUUA | 0.00686 ± 0.0028
27 | UCCUGCUUGAGCUUGCAUAGUAUUUAGUUA | 0.00861 ± 0.0024
28 | UCCUCGUACAGCUUGCAUACUAUUUAGUUA | 0.0224 ± 0.0069
29 | UCCUCCAACAGCUUGCAUAGUAUUAAGUUA | 0.00502 ± 0.002
30 | UCCUGGUACAGCUUGCAUAGUAUUUAGUUU [g2:g24:cont:t1U] | 0.117 ± 0.038
31 | UCCUCCUACAGCUUGCAAAGUAUAUAGUUA | 0.008 ± 0.0043
32 | UCCUCCUACAGGUUGCUUAGUAUUUAGUUA | 0.0231 ± 0.0065
33 | UCCUGGUACAGCUAGCAUAGUAAUUAGUUA | 0.00407 ± 0.0023
34 | UCCUGGAACAGCUAGCAUAGUAUUUAGUAA | 0.00289 ± 0.0015
35 | UCCUGCUACACGCUUGCAUAGUAUUUAGUUA | 0.00609 ± 0.0019
36 | UCCUGGUACAGCAUGCAUAGUAUUUAGUAA | 0.00753 ± 0.0032
37 | UCCUCCUACAGGUUGCAUUGUAUUUAGUUA | 0.0124 ± 0.0028
38 | UCCUCCUAACAGCUUGCAUAGUAUUUAGUUA | 0.0133 ± 0.0051
39 | UCCUGGAUCAGCUUGCAAACUAUUUAGUUA | 0.00476 ± 0.003
40 | UCCUGGAUGAGCUUACAUAGUAUUUAGUUA | 0.00581 ± 0.0024
